{"source": "PubChem BioAssay AID1347074", "about": "(Center for Chemical Genomics, University of Michigan, 2019)", "note": "Hit rate of the full screen: of about 47,000 compounds, about 2,800 (6%) were called active. The full list was thinned out, with actives kept by preference. Unmarked numbers belong to inactive results. No stated cut-off is given here; in the data, active means z-score above about 3 (passing the limit was not always enough); inactive means the rest.", "data": [{"molecular_target": "Endoribonuclease Dicer (Homo sapiens) (UniProt Q9UPY3)", "sequence (Q9UPY3 whole entry, looked up)": "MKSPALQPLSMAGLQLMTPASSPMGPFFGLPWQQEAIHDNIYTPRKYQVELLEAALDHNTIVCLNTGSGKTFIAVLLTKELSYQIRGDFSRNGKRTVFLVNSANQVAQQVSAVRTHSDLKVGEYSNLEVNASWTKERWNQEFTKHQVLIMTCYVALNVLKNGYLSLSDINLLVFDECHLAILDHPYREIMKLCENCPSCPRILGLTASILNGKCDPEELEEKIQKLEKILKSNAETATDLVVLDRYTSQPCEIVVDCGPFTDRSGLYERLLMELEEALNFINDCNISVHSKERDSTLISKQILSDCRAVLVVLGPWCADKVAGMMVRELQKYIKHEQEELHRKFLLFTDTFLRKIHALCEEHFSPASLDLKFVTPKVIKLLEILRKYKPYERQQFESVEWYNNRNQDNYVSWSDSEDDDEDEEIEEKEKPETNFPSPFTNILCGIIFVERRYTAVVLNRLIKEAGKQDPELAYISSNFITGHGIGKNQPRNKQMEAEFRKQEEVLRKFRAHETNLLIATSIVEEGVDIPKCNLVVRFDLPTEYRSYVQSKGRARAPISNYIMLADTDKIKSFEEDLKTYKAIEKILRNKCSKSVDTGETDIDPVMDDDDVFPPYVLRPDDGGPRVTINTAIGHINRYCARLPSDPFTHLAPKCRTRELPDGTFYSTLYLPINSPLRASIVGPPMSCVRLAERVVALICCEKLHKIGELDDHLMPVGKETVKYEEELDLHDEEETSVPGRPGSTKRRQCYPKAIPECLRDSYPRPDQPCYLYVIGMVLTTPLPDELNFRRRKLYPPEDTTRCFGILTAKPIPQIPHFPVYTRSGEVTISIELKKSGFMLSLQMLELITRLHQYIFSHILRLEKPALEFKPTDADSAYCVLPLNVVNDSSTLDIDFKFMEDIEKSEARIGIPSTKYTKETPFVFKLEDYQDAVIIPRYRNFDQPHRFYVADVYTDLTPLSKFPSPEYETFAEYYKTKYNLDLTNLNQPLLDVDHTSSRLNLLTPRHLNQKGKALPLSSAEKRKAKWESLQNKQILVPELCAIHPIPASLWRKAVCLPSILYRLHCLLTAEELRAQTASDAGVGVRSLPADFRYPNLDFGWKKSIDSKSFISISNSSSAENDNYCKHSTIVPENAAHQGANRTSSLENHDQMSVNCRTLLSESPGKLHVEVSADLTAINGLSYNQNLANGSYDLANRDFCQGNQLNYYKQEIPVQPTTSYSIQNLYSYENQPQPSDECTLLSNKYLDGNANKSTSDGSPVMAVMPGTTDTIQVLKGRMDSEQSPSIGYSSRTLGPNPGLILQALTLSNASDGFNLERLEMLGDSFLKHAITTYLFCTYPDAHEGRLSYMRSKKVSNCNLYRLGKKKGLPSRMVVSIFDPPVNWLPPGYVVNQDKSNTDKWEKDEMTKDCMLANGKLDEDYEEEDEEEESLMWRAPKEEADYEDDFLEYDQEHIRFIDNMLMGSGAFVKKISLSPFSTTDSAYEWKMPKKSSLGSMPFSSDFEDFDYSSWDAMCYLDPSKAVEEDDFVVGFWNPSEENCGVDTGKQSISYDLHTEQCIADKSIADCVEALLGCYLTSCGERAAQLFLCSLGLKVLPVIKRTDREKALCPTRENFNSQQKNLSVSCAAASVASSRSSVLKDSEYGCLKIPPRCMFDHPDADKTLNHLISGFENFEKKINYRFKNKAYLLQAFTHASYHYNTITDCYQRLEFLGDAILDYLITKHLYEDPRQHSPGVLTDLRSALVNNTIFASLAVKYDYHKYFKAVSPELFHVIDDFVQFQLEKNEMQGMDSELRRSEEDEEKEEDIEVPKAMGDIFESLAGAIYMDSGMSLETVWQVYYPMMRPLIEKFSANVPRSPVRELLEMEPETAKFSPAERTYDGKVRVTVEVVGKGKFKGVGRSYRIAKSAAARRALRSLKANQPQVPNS", "assay": "inhibitors of Dicer pre-microRNA processing, primary screen, biochemical, cat-ELCCA, chemiluminescence (AID 1347074);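 further: plate controls were vehicle for no effect and no enzyme for full effect; higher signal means more uncleaved substrate so more Dicer inhibition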", "conditions": "cat-ELCCA pre-miR-21 Dicer processing, at 25 µM, stronger effect = higher value", "values": [{"smiles": "CCOC(=O)/C(C#N)=C/Nc1ccc(OC)c(C(=O)OC)c1OC", "z-score": -2.66}, {"smiles": "CC(C)(C)OC(=O)n1ccc2cc(Br)ccc21", "z-score": "3.27 (active)"}, {"smiles": "Cc1cc(C)c2c(N)c(C(=O)NNC(=S)Nc3ccccc3)sc2n1", "z-score": "5.62 (active)"}, {"smiles": "Cc1ccc(S(=O)(=O)Nc2cc(C)cc(C)c2)cc1", "z-score": 2.36}, {"smiles": "CC(C)OC(=O)C1C(=O)CC(C)(O)C(C(=O)OC(C)C)C1c1ccc(Br)cc1", "note": "(stereo unspecified)", "z-score": -1.31}, {"smiles": "Cc1ccc(S(=O)(=O)NC(=O)Nc2nc(-c3ccc(F)c(F)c3)cs2)cc1", "z-score": -0.18}, {"smiles": "COc1ccc(-c2oc3ncnc(NCCCO)c3c2-c2ccc(OC)cc2)cc1", "z-score": 0.89}, {"smiles": "CC1(C)CC(=O)C=C(Nc2ccccc2)C1", "z-score": 2.68}, {"smiles": "CCN1C(=O)C2(/C(=C(/O)c3ccc(OC)c(C)c3)C(=O)C(=O)N2CCCOC)c2ccccc21", "note": "(stereo unspecified)", "z-score": 1.63}, {"smiles": "O=C(Oc1ccc(Cl)cc1Cl)c1ccc(Cl)cc1[N+](=O)[O-]", "z-score": "4.36 (active)"}, {"smiles": "COc1ccc(COC(=O)C2=C(C)NC3=C(C(=O)CCC3)C2c2ccc(Br)cc2)cc1", "note": "(stereo unspecified)", "z-score": 0.32}, {"smiles": "O=C(Cn1nc(C(F)(F)F)c2c1CCCC2)Nc1ccc(Cl)cc1", "z-score": 1.11}, {"smiles": "O=C(CSc1nc2c(c(C(F)(F)F)n1)CCc1ccccc1-2)N1CCOCC1", "z-score": 0.53}, {"smiles": "CC(C)(C)OC(=O)NCC(=O)OCc1ccc(CC(=O)O)cc1", "z-score": "3.04 (active)"}, {"smiles": "COc1cc(CN(Cc2ccccc2)C(=S)Nc2c(C)cccc2C)cc(OC)c1OC", "z-score": 1.24}, {"smiles": "CS(=O)(=O)N(CC(=O)O)c1cccc2ccccc12", "z-score": -1.7}, {"smiles": "O=C(NCc1ccco1)c1nc2ncccn2n1", "z-score": 0.13}, {"smiles": "O=C(O)CSCC(=O)Nc1ccccc1Sc1ncnc2cc(-c3ccccc3)sc12", "z-score": -0.26}, {"smiles": "CN(C)/C=C/c1nnnn1-c1ccc(Br)cc1", "z-score": 2.13}, {"smiles": "Cc1cc(C(C)(C)C)ccc1NC(=O)COCC(=O)O", "z-score": 1.34}, {"smiles": "COc1ccc(C2N3CC4(C)CN2CC(C)(C3)C4)cc1", "note": "(stereo unspecified)", "z-score": 1.02}, {"smiles": "CC(C)(C)NC(=S)Nc1ccc(F)c(Cl)c1", "z-score": 16.8}, {"smiles": "COc1cc2c(cc1OC)C(C)N(Cc1cc(C)c(O)c(C)c1)CC2", "note": "(stereo unspecified)", "z-score": -0.23}, {"smiles": "O=S(=O)(c1cccc(-c2cn3cccnc3n2)c1)N1CCCC1", "z-score": 0.36}, {"smiles": "NC(=S)NNC(=O)c1cccc(C(F)(F)F)c1", "z-score": "33.4 (active)"}, {"smiles": "O=C(O)CC(CC(=O)Oc1ccccc1N1CCCCC1)c1ccccc1", "note": "(stereo unspecified)", "z-score": "4.46 (active)"}]}]}
